Over roughly 140,000 sequences, “enrichment ratio after two sorts for PhoP signalling” has its median near 0; the highest 2% begin near 11. This is one part of a sample in which the highest values are shown more often than they occur.
B1: PhoQ; a variant is named by its letters at X, in order, P23837 (parent)
chain: MKKLLRLFFPLSLRVRFLLATAAVVLVLSLAYGMVALIGYSVSFDKTTFRLLRGESNLFYTLAKWENNKLHVELPENIDKQSPTMTLIYDENGQLLWAQRDVPWLMKMIQPDWLKSNGFHEIEADVNDTSLLLSGDHSIQQQLQEVREDDDDAEMTHSVAVNVYPATSRMPKLTIVVVDTIPVELKSSYMVWSWFIYVLSANLLLVIPLLWVAAWWSLRPIEALAKEVRELEEHNRELLNPATTRELTSLVRNLNRLLKSERERYDKYRTTLTDLTHSLKTPLXXLQXXLRSLRSEKMSVSDAEPVMLEQISRISQQIGYYLHRASMRGGTLLSRELHPVAPLLDNLTSALNKVYQRKGVNISLDISPEISFVGEQNDFVEVMGNVLDNACKYCLEFVEISARQTDEHLYIVVEDDGPGIPLSKREVIFDRGQRVDTLRPGQGVGLAVAREITEQYEGKIVAGESMLGGARMEVIFGRQHSAPKDE

Variants of: B1
Experiment: enrichment ratio after two sorts for PhoP signalling (ratio (wild type AVST 3.29)); higher = more functional
Settings: with PhoP (E. coli)
With GVSL the enrichment ratio was 5.42. In the case of GQSH, the enrichment ratio is reported as ≤ 0.25. YRWT was tested, and the enrichment ratio was ≤ 0.25. For FKMN, the enrichment ratio was ≤ 0.25. For IMAN, the enrichment ratio was ≤ 0.25. With MAYM the enrichment ratio was 9.25. With MAHE the enrichment ratio was ≤ 0.25. Work on MAYN yielded an enrichment ratio of 16.6. For KAYN, the enrichment ratio was ≤ 0.25. In the case of MAHF, the enrichment ratio is reported as 9.56. Variant MAHI has an enrichment ratio of 24.7. LMFI was tested, and the enrichment ratio was ≤ 0.25. VDKC was tested, and the enrichment ratio was ≤ 0.25. Variant PFWD has an enrichment ratio of 3.08. SWFV was tested, and the enrichment ratio was ≤ 0.25. For FCIG, the enrichment ratio was ≤ 0.25. In the case of ATCH, the enrichment ratio is reported as ≤ 0.25. With ATMH the enrichment ratio was 12.3. In the case of HKMH, the enrichment ratio is reported as ≤ 0.25. For AKMH, the enrichment ratio was 12. With ATTH the enrichment ratio was 8.31. With AIMH the enrichment ratio was 4.85. QGLS gave an enrichment ratio of 3.82. With LDNH the enrichment ratio was ≤ 0.25. Work on MEIV yielded an enrichment ratio of 6.05. In the case of TEIV, the enrichment ratio is reported as ≤ 0.25. Work on TEIS yielded an enrichment ratio of 11.4. With NEIS the enrichment ratio was ≤ 0.25. MEIS gave an enrichment ratio of 13.8. QEIS was tested, and the enrichment ratio was ≤ 0.25. For FGMP, the enrichment ratio was ≤ 0.25. With MYAF the enrichment ratio was ≤ 0.25. With THMV the enrichment ratio was 8.19. In the case of NHMI, the enrichment ratio is reported as ≤ 0.25. With NEMI the enrichment ratio was 29. In the case of NEMV, the enrichment ratio is reported as 14.8. Variant THMI has an enrichment ratio of 26.1. With NEMS the enrichment ratio was ≤ 0.25. NHMV was tested, and the enrichment ratio was ≤ 0.25. SHMI showed an enrichment ratio of 5.85. For NEMD, the enrichment ratio was ≤ 0.25. With DIIV the enrichment ratio was ≤ 0.25. With DPWI the enrichment ratio was ≤ 0.25. For ARSS, the enrichment ratio was 0.56. For QLGI, the enrichment ratio was ≤ 0.25. With HQLC the enrichment ratio was ≤ 0.25. With HNDG the enrichment ratio was ≤ 0.25. With HGKL the enrichment ratio was ≤ 0.25. ATLC was tested, and the enrichment ratio was 13.2. For AILC, the enrichment ratio was 7.86. Variant FTLC has an enrichment ratio of 6.55. TKLC showed an enrichment ratio of 19.8. AYLC gave an enrichment ratio of 0.263. Work on YTLC yielded an enrichment ratio of 11.3. For IILC, the enrichment ratio was ≤ 0.25. Variant SALC has an enrichment ratio of 12. YYLC was tested, and the enrichment ratio was ≤ 0.25. For MKLC, the enrichment ratio was ≤ 0.25. For KQLC, the enrichment ratio was ≤ 0.25. HKLC was tested, and the enrichment ratio was ≤ 0.25. KVHY was tested, and the enrichment ratio was ≤ 0.25. RTKV was tested, and the enrichment ratio was ≤ 0.25. For APDH, the enrichment ratio was ≤ 0.25. For RGMG, the enrichment ratio was ≤ 0.25. Work on TDLC yielded an enrichment ratio of 11.7. In the case of KDLC, the enrichment ratio is reported as ≤ 0.25. DFLC was tested, and the enrichment ratio was ≤ 0.25. Work on STLC yielded an enrichment ratio of 13.2. With SWLC the enrichment ratio was ≤ 0.25. For SPLC, the enrichment ratio was ≤ 0.25. ADLC showed an enrichment ratio of 3.37. LWLC was tested, and the enrichment ratio was ≤ 0.25. With SGNS the enrichment ratio was ≤ 0.25. With KYLC the enrichment ratio was ≤ 0.25. In the case of SGLC, the enrichment ratio is reported as 20.7. Variant SCLC has an enrichment ratio of 12.4. For HWIF, the enrichment ratio was ≤ 0.25. MFWN was tested, and the enrichment ratio was ≤ 0.25. With AMSS the enrichment ratio was 9.96. WMWY was tested, and the enrichment ratio was ≤ 0.25. With SRLC the enrichment ratio was ≤ 0.25. Work on SKLC yielded an enrichment ratio of 12.6. Variant TTLC has an enrichment ratio of 14.4. For SLLC, the enrichment ratio was 7.49. In the case of LTLC, the enrichment ratio is reported as ≤ 0.25. In the case of GTLC, the enrichment ratio is reported as 10. With SKTC the enrichment ratio was 11.1. SELC gave an enrichment ratio of 20.4. For SKKC, the enrichment ratio was ≤ 0.25. For SNLC, the enrichment ratio was 11.3. TPLC was tested, and the enrichment ratio was ≤ 0.25. SFLC showed an enrichment ratio of 4.52. With VGMT the enrichment ratio was ≤ 0.25. For NFAS, the enrichment ratio was ≤ 0.25. AWLG was tested, and the enrichment ratio was ≤ 0.25. For PRVI, the enrichment ratio was ≤ 0.25. For THYW, the enrichment ratio was ≤ 0.25. With ELGT the enrichment ratio was ≤ 0.25. In the case of FGYD, the enrichment ratio is reported as ≤ 0.25. Work on EVSM yielded an enrichment ratio of 7.73. Variant SNNM has an enrichment ratio of 13.1. With SNGY the enrichment ratio was 12.6. STNM gave an enrichment ratio of 11.4. SNGS was tested, and the enrichment ratio was 9.33. Work on SQNM yielded an enrichment ratio of 1.65. SRGY was tested, and the enrichment ratio was ≤ 0.25. In the case of SNGM, the enrichment ratio is reported as 15.3. SNGD was tested, and the enrichment ratio was ≤ 0.25. SNRM was tested, and the enrichment ratio was ≤ 0.25. SLNM was tested, and the enrichment ratio was ≤ 0.25. With YTNM the enrichment ratio was ≤ 0.25. Variant SNNY has an enrichment ratio of 8.91. In the case of RSCE, the enrichment ratio is reported as ≤ 0.25. For QIIS, the enrichment ratio was ≤ 0.25. Variant TQLR has an enrichment ratio of 2.23. For LNRD, the enrichment ratio was 0.657. For EFTP, the enrichment ratio was ≤ 0.25. In the case of NIED, the enrichment ratio is reported as ≤ 0.25. For HGTL, the enrichment ratio was 6.22. SDCM was tested, and the enrichment ratio was 17.2. SPCM was tested, and the enrichment ratio was ≤ 0.25. For FDCM, the enrichment ratio was ≤ 0.25. Variant MTCM has an enrichment ratio of 12.2. In the case of SYCM, the enrichment ratio is reported as ≤ 0.25. SRCM was tested, and the enrichment ratio was 9.77. SECM showed an enrichment ratio of 38.2. In the case of MHCM, the enrichment ratio is reported as ≤ 0.25. With MTCK the enrichment ratio was ≤ 0.25. Variant SVCM has an enrichment ratio of 14.2. SVCK gave an enrichment ratio of 9.8. SVCE gave an enrichment ratio of 2.84. For KPWY, the enrichment ratio was ≤ 0.25. TYSW was tested, and the enrichment ratio was ≤ 0.25. With HHAG the enrichment ratio was ≤ 0.25. For IFAS, the enrichment ratio was ≤ 0.25. In the case of MQIG, the enrichment ratio is reported as ≤ 0.25. For NTCM, the enrichment ratio was ≤ 0.25. WLCM was tested, and the enrichment ratio was ≤ 0.25. With LTCM the enrichment ratio was ≤ 0.25. In the case of TTCM, the enrichment ratio is reported as 24.5. With ITCM the enrichment ratio was 1. With YHCM the enrichment ratio was ≤ 0.25. RTCM was tested, and the enrichment ratio was ≤ 0.25. FTCM was tested, and the enrichment ratio was 7.68. For STCM, the enrichment ratio was 13.3. Variant SLCM has an enrichment ratio of 16.9. In the case of PLCM, the enrichment ratio is reported as ≤ 0.25. Variant YTCM has an enrichment ratio of 11.5. For RMAR, the enrichment ratio was ≤ 0.25. LPWH was tested, and the enrichment ratio was ≤ 0.25. With KMFP the enrichment ratio was ≤ 0.25. IDIW was tested, and the enrichment ratio was ≤ 0.25. In the case of DRHH, the enrichment ratio is reported as ≤ 0.25.

From a collection of fitness landscapes (doi:10.1126/science.1257360)
